Among the data in the supplement of paper PMC9492666 are relative cell viability values, retold here.

Structures can show the parent of a compound that is named as a salt.
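Note: viability read by CCK-8 kit in 96-well plates, part of a combination screen pairing lipid-metabolism-targeting compounds with erastin.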

In this experiment the test system is MDA-MB-231. Description: relative cell viability, compound + erastin, vs DMSO (fraction of DMSO control); higher = less growth inhibition. As to conditions: 72 h.
Turning to `c1ccc([C@H]2CN3CCSC3=N2)cc1` [Levamisole hydrochloride] + CCOc1ccccc1-n1c(C(C)N2CCN(C(=O)COc3ccc(Cl)cc3)CC2)nc2ccccc2c1=O [erastin], the relative cell viability turned out to be 0.779.

For the compound `COC(=O)/C=C/c1cccc(N(Cc2ccc(-c3ccc(N(C)C)cc3)cc2)C(=O)C2CCCCC2)c1` [Fexaramine] + CCOc1ccccc1-n1c(C(C)N2CCN(C(=O)COc3ccc(Cl)cc3)CC2)nc2ccccc2c1=O [erastin], the relative cell viability stood at 1.08.

With `CN(CCOc1ccc(CC2SC(=O)NC2=O)cc1)c1ccccn1` (configuration not stated) [Rosiglitazone maleate] + CCOc1ccccc1-n1c(C(C)N2CCN(C(=O)COc3ccc(Cl)cc3)CC2)nc2ccccc2c1=O [erastin], the relative cell viability was 0.965.

Regarding `O=C(NNc1ccccc1)c1ccncc1` [PluriSln 1] + CCOc1ccccc1-n1c(C(C)N2CCN(C(=O)COc3ccc(Cl)cc3)CC2)nc2ccccc2c1=O [erastin], the relative cell viability stood at 0.696.

For `N#Cc1ccc(Oc2cccc(NC(=O)Nc3ccc(Cl)c(C(F)(F)F)c3)c2)cc1` + CCOc1ccccc1-n1c(C(C)N2CCN(C(=O)COc3ccc(Cl)cc3)CC2)nc2ccccc2c1=O [erastin], the relative cell viability was found to be 0.127.

`CC(C)CCC[C@@H](C)[C@H]1CC[C@H]2[C@@H]3CC=C4C[C@@H](O)CC[C@]4(C)[C@H]3CC[C@]12C` [Cholesterol] + CCOc1ccccc1-n1c(C(C)N2CCN(C(=O)COc3ccc(Cl)cc3)CC2)nc2ccccc2c1=O [erastin]: the relative cell viability came to 0.953.

As for `COc1ccc(-n2c(SCCCN3C(=O)c4cccc5cccc(c45)C3=O)nnc2-c2ccncc2)cc1` + CCOc1ccccc1-n1c(C(C)N2CCN(C(=O)COc3ccc(Cl)cc3)CC2)nc2ccccc2c1=O [erastin], the relative cell viability came out at 0.658.
